Bioassay records as filed in PubChem.
Six1-Eya2 inh – inhibitors of human Six1/Eya2 interaction. Q15475+O00167. activity change, % (no concentration beside the values). 0.56% of 360,000 active. AID 651725. AlphaScreen GST-Six1/His-Eya2 binding, biochemical; active compounds read low; in the data active = activity change below about -65%; inconclusive = mostly about -30% to -63%; note: % is set by controls: 0 for no effect and ±100 for the full control effect
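AlphaScreen with GST-Six1 and His-Eya2 (5X mix: 250 nM and 500 nM), glutathione donor and nickel acceptor beads; buffer 50 mM Tris pH 8.0, 300 mM NaCl, 1 mM TCEP; 1 h at 37 C in the dark.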
HP1b binding inh – HP1-beta chromodomain-methylated histone interaction inhibition; AID 540317; Potency, µM (titrated, usually from 114 µM), inactives show at the highest dose activity change, negative = inhibition, actives largely listed as inhibitors; P83916; 0.56% of 390,000 active; AlphaScreen HP1-beta / biotin-H3K9me3 peptide binding; note: potency is the fitted concentration of half-maximal effect; nearly all actives have a fitted effect of over 70% in size
Target sequence (P83916 whole entry, looked up): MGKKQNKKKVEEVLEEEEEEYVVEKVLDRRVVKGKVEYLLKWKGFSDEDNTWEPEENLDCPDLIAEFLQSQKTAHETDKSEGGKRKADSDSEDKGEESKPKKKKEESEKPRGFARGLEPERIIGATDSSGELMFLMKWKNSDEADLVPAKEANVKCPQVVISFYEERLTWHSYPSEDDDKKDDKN
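AlphaScreen: HP1-beta (50 nM) preformed 30 min with biotin-H3(1-18)K9me3 peptide (50 nM) in PBS pH 7.4, 0.01% Tween-20. Compound added for 30 min at RT, then streptavidin donor/nickel chelate acceptor beads (10 ug/mL) for 30 min.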
CtBP-E1A inh – CtBP/E1A binding inhibition; activity change, % (test concentration not listed); AID 651724; AlphaScreen GST-E1A/His-CtBP binding, 1536-well; active compounds read low; 0.49% of 340,000 active; in the data active = activity change below about -65%; inconclusive = mostly about -30% to -63%; note: % is set by controls: 0 for no effect and ±100 for the full control effect
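Protein mix (5X: 125 nM each GST-E1A, His-CtBP) was incubated with pinned compound 2 h at 37 deg C in dark, in 50 mM Tris pH 8.0 buffer with 300 mM NaCl. Glutathione donor and nickel acceptor beads followed; AlphaScreen signal read after 1 h.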
G9a inh – G9a (human) methyltransferase inhibition; G9a H3K9 monomethylation, AlphaScreen, 2 h; Potency, µM (top dose mostly 102 µM), for inactives: top-dose activity, negative = inhibition, usual class: inhibitors; 8.8% of 350,000 active; Q96KQ7; note: potency is the fitted concentration of half-maximal effect; % is set by controls: 0 for no effect and ±100 for the full control effect; nearly all actives have a fitted effect of over 75% in size
Target sequence (Q96KQ7 913-1193 limits assumed): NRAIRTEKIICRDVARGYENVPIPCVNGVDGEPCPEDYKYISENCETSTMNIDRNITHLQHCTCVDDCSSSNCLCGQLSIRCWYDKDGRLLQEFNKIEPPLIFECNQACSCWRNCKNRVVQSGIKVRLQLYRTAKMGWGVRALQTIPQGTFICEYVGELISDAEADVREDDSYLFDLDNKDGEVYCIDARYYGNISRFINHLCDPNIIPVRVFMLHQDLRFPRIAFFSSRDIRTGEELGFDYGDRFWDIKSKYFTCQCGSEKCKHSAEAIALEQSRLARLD
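AlphaScreen read-out: biotin-H3K9 peptide (500 nM) methylation by 20 nM enzyme with 20 uM SAM, 2 h at room temperature after 15 min compound preincubation; anti-monomethyl H3K9 antibody plus donor/acceptor beads, 10 min dark.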
JMJD2A Tudor – blocks the human JMJD2A Tudor domain | Potency, µM (top dose mostly 114 µM), without a hit: top-dose activity change, negative = inhibition, actives largely listed as inhibitors | O75164 | 4.4% of 390,000 active | AID 504339 | AlphaScreen JMJD2A-Tudor / H3K4me3 peptide binding; note: potency is the fitted concentration of half-maximal effect; % is set by controls: 0 for no effect and ±100 for the full control effect; nearly all actives have a fitted effect of over 50% in size
BAZ2B inh – inhibitors of human BAZ2B bromodomain; Q9UIF8; AlphaScreen BAZ2B-H3K14Ac peptide displacement; Potency, µM (top dose mostly 114 µM), for the others: at the top dose activity change, negative = inhibition, actives largely listed as inhibitors; 4.4% of 360,000 active; AID 504333; note: potency is the fitted concentration of half-maximal effect; % is set by controls: 0 for no effect and ±100 for the full control effect; nearly all actives have a fitted effect of over 60% in size
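In this displacement format the biotinylated H3(5-23) peptide acetylated at Lys14 serves as ligand at 50 nM, with BAZ2B at 50 nM in PBS pH 7.4 containing 0.01% Tween-20. Donor and acceptor beads are 10 ug/mL final.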
* marks the source's active call; other numbers are inactive results; ? = inconclusive; / = no result shown; [ ] = dose if it differs, or a comment. An excerpt weighted towards active compounds, which were near 10% of everything screened. Unless noted, calls come from the whole dose curve; as a rule, active = well fitted inhibition curve with a large enough effect; inconclusive = small, poorly fitted or top-dose-only effect; inactive = no such curve, though single readings can be large or run the other way.

SMILES	Six1-Eya2 inh	HP1b binding inh	CtBP-E1A inh	G9a inh	JMJD2A Tudor	BAZ2B inh
Cc1ccc(-c2cc(-c3ccc(F)cc3)nc(N)c2C#N)o1	11.1	45.3%	13.2	2.51µM*	-3.7%	-2.7%
O=C(NCCSCc1ccccc1)C1CCN(S(=O)(=O)Cc2ccccc2)CC1	/	76.2%	/	-9.2%[59 µM]	7.0%	16.4%
CSc1nnc(Cc2cc(=O)[nH]c(=O)[nH]2)n1-c1cc(C)ccc1C	0.9	23.4%	-3.2	?	-16.7%	-4.0%
COc1cc(/C=N/NC(=O)c2nc(-c3ccccc3)n(-c3ccccc3)n2)ccc1O	?	4.8%	?	-12.6%[59 µM]	-23.6%	-1.1%
O=C(NNC(=O)c1cccc(-n2cccc2)c1)c1ccc(F)cc1	-18.7	-22.2%	-10.0	0.9%[12.7 µM]	?	39.8µM*
CCN(C(=O)CN1CCN(C)CC1)c1cccc2ccccc12	1.8	?	4.8	1.78µM*	1.78µM*	31.6µM*
COc1ccc(NC(C)=O)cc1NC(=O)c1cccc(S(=O)(=O)N2CCN(Cc3ccccc3)CC2)c1	-12.3	7.4%	6.8	-1.2%[0.501 µM]	-25.7%	-6.2%
NC1CCN(c2c(F)cc3c(=O)c(C(=O)O)cn(C4CC4)c3c2Cl)C1 (centres undefined)	2.0	47.6%	0.4	70.8µM*	-15.1%	?
COc1ccc(-n2cccc2/C=C2\C(=N)N3N=C(C(C)C)SC3=NC2=O)cc1	-9.4	-5.3%	-3.0	?	-24.5%	?
CCOc1ccc(N2CC(C(=O)NCCc3ccc(S(N)(=O)=O)cc3)CC2=O)cc1 (centres undefined)	-0.4	3.4%	-1.6	25.1µM*	-4.9%	4.5%
Cc1[nH]n(-c2ccccc2)c(=O)c1C=Nc1cccc(F)c1	1.6	-20.0%	-29.2	44.7µM*	-25.1%	-36.9%
CCC(=O)Nc1ccc(NC(=O)c2ccccn2)cn1	8.8	16.6%	3.3	?	-13.2%	5.7%
CCCN1CCC(=O)N(C(CSc2ccc(OC)cc2)CC(C)C)CC1 (centres undefined)	/	16.6%	/	/	-24.1%	/
O=C(O)CCc1cc(F)c(S(=O)(=O)N2CCN(S(=O)(=O)c3ccc4c(c3)OCCO4)CC2)cc1F	/	/	/	/	-4.8%	/
Cc1ccc(Cl)cc1NC(=O)C1CCN(S(=O)(=O)c2cccc3nonc23)CC1	/	22.0%	/	0.0%[59 µM]	-7.8%	-16.1%
Cc1ccc(-c2nnn(CC(=O)NCC3CC3)n2)o1	1.5	17.2%	-3.3	-0.1%[59 µM]	-20.7%	9.6%
CN(N)c1ccc2c(C(F)(F)F)cc(C(F)(F)F)nc2n1	-1.4	-15.4%	1.6	35.4%	?	?
Cc1ccc(-n2c(SCC(N)=O)nnc2-c2ccccn2)cc1	-25.0	36.1%	-13.6	11.3%[12.7 µM]	?	25.1µM*
Cc1c(Br)c([N+](=O)[O-])nn1CC(=O)N1CCN(C23CC4CC(CC(C4)C2)C3)CC1	-6.5	24.8%	/	-11.6%	-17.9%	-29.2%
NC(=O)c1ccc(N=Cc2c(O)ccc3ccccc23)cc1	6.4	4.9%	7.7	/	?	/
Cc1onc(-c2c(Cl)cccc2Cl)c1COC(=O)c1ccc(Cl)cc1[N+](=O)[O-]	51.2	-15.8%	?	/	?	-38.1%
CC(NC1CCCCC1)C(=O)NN=C(c1ccccc1)c1ccccc1 (centres undefined)	2.5	-11.7%	9.9	1.6%	-23.4%	-10.2%
CCOC(=O)c1c(C)oc2nc(C)nc(Nc3cc(C)ccc3OC)c12	/	33.3%	/	-15.6%[59 µM]	-1.0%	11.7%[57.1 µM]
COc1ccc(OCc2cc(C(=O)O)c(C)o2)cc1	/	/	/	44.7µM*	/	79.4µM*
COc1ccc(C(NC(C)=O)c2cc(Cl)c3cccnc3c2O)cc1OC (centres undefined)	?	30.2%	?	8.7%	56.2µM*	28.2µM*
SMILES	Six1-Eya2 inh	HP1b binding inh	CtBP-E1A inh	G9a inh	JMJD2A Tudor	BAZ2B inh
O=C(NN1C(=O)/C(=C/c2cc([N+](=O)[O-])ccc2O)SC1=S)c1ccccc1O	/	/	/	-18.3%[2.33 µM]	/	5.62µM*
O=[N+]([O-])c1cnccc1Nc1ccc(F)cc1	-3.0	22.4%	2.0	13.4%[59 µM]	4.6%[11.4 µM]	6.7%
Cc1csc(SCc2nnc(-c3ccccc3Br)o2)n1	-3.3	35.6%	-1.1	-37.3%	-8.0%	4.9%
COC1=C/C(=C/c2c(N)n3nc(CC(=O)N4CCCC4)sc3nc2=O)C=CC1=O	-13.4	17.3%	-6.1	?	-34.4%	-19.3%[57.1 µM]
CC1(C)CC(=O)C(/C=N/n2cnc3ccccc3c2=O)=C(O)C1	-1.6	33.6%	-0.3	8.4%[2.33 µM]	39.8µM*	50.1µM*
CCCCCc1cc(=O)oc2c(C(CCN3CCCC3)c3ccc(N(C)C)cc3)c(OC)cc(OC)c12 (centres undefined)	?	?	?	?	11.2µM*	8.91µM*
Cc1ccc(NC(=O)N(Cc2cn(C)c3ccccc23)C2CCCCC2)cc1C	/	8.0%	/	-11.4%[59 µM]	-31.3%	/
Cc1c(O)ccc2c(CN3CCN(Cc4ccccc4)CC3)cc(=O)oc12	-11.9	25.1%	-11.1	-12.9%	-22.1%	2.4%
COc1ccc(C2Nc3cccc4cccc(c34)N2)cc1	-7.9	?	2.7	35.5µM*	?	39.8µM*
COc1cc(NC(=O)Cc2noc3ccccc23)cc(OC)c1OC	/	-5.8%	/	-31.9%[59 µM]	?	?
c1ccc(N2CCN(c3nc4ccccc4n4cnnc34)CC2)cc1	-11.2	24.0%	-1.2	-9.9%	-27.6%	-20.7%
COc1ccc(-c2nn3c(-c4ccccn4)nnc3s2)cc1OC	-80.6*	16.3%	-89.5*	16.2%[59 µM]	?	44.7µM*
Cc1cc(C)n(C(C)CC(=O)Nc2ccc(C)c(N(C)C)c2)n1 (centres undefined)	/	42.7%	/	5.2%[59 µM]	-26.3%	-20.6%
COc1cccc(C2C(=O)N(C3CCCCC3)CC(=O)N2CCc2ccc(OC)c(OC)c2)c1 (centres undefined)	/	16.2%	/	2.2%[59 µM]	-9.8%	3.7%
O=C(CSc1ncc(C(=O)O)n1-c1ccc(F)cc1)NCc1ccc2c(c1)OCO2	3.0	22.7%	14.0	44.7µM*	-7.3%	10.1%
Cc1cccc(NC(=O)C2CC(=O)n3cnnc3S2)c1 (centres undefined)	8.7	-46.3%	5.0	?	35.5µM*	?
Cc1ccc2c(c1)c(C1=NC(=S)NC1=O)c(O)n2C	-29.1	8.4%	-20.3	39.8µM*	-16.0%	-2.8%
COc1ccc(N2CCN(C(=O)c3cc4c(-c5ccc(Cl)cc5)nn(C)c4s3)CC2)cc1	-7.9	-1.4%	1.6	35.5µM*	?	10µM*
CN(c1ccccc1)c1ccc(/C=C(\C#N)c2nnc3n2CCCCC3)cc1[N+](=O)[O-]	-12.3	?	-3.5	39.8µM*	44.7µM*	44.7µM*
COc1ccc2nc(/C=N/NC(=O)CCNC(=O)OC(C)(C)C)ccc2c1	-17.3	12.6%	-19.0	31.6µM*	-24.0%	-14.8%
Cc1ccc(C)c(CN2C(=O)c3ccccc3Sc3ccc(C(=O)NC4CCCC4)cc32)c1	/	76.6%	/	13.3%[59 µM]	-11.0%	1.0%
CC(=O)O/C(=C\c1cn(C(C)=O)c2ccccc12)C(=O)O	0.5	31.4%	11.9	35.5µM*	-0.7%	?
O=C(CC1C(=O)NCCN1Cc1ccccc1C(F)(F)F)NCCN1CCCCC1=O (centres undefined)	4.8	60.2%	/	39.8µM*	18.3%	-8.7%
